Survival data for 95 molecules are collected here from PubChem BioAssay AID463173 (ICCB-Longwood Screening Facility, Harvard Medical School, 2010).

Among all 52,000 compounds or so, about 4,300 (8.3%) were called active. This is one part of a sample in which actives are shown more often than they occur. A number with no mark means an inactive call. Rule as the data show it: active = survival mostly below about 52% (no sharp cut-off); inactive = mostly above about 56%.

For this test, the system named is DeltatarO mutant. As to the kind of experiment: S. aureus survival, RN4220 and DeltatarO strains – OD600, teichoic acid synthesis inhibitors, primary screen (AID 463173). Conditions: S. aureus RN4220 wild type/DeltatarO growth, OD600, 18 h, hits give low values, screened at 18.75 µg/mL (by protocol).
Turning to `CCOC(=O)c1cnc2ccccc2c1Nc1ccc(N2CCOCC2)cc1`, the survival was 63%.

`CCc1ccccc1N1CC(c2nc3ccccc3n2CCCCOc2ccccc2OC)CC1=O` (stereo not given): the survival is 80%.

Regarding `COC(=O)c1ccc(C(=O)OC)c(NC(=O)c2ccc(-c3ccccc3)s2)c1`, the survival is 126%.

With `COc1ccccc1-c1nnc(SCC(=O)c2ccc(F)cc2)n1-c1ccccc1`, the survival is 6% (active).

In the case of `COc1ccc(CNC(=O)c2nc(SC(C)C)ncc2Cl)cc1`, the survival was 114%.

Consider `O=C(O)c1ccc(CNCc2ccccc2Cl)s1`, for which the survival is 88%.

Turning to `Cc1ccc(-c2noc(CN(C(=O)COc3cc(C)cc(C)c3C)C(C)C)n2)cc1`, the survival is -3% (active).

`Cc1ccccc1OCC(=O)Nc1ccc2nc(SCc3ccccc3)sc2c1`: the survival was 88%.

Consider `COc1ccc(OC)c(CNC(=O)c2cc(=O)[nH]c3ccc(S(=O)(=O)N4CCCCC4C)cc23)c1` (stereo not given), for which the survival is 6% (active).

As to `CCN1CCN(CCCNC(=O)c2cc3c(=O)n(CC)c4ccccc4c3s2)CC1`, the survival was 97%.

`CC(=O)N1CCC2(CC1)OC(=O)C(C)=C2C(=O)NCc1ccc(Cl)cc1`: the survival was 58%.

Consider `O=C(COc1ccccc1-c1nc(-c2ccccc2)no1)Nc1ccc([N+](=O)[O-])cc1`, for which the survival is 44% (active).

Turning to `COc1cc(OC)c(C2Nc3c(C)cccc3-c3cc(C)nn32)cc1OC` (stereo not given), the survival was 184%.

Take `CCOc1cc2c(cc1OCC)C(CC(=O)OC)N(C(=O)Nc1cc(C)cc(C)c1)CC2` (stereo not given): the survival is 83%.

In the case of `c1ccc(Nc2nc(-c3ccncc3)cs2)cc1`, the survival is 100%.

In the case of `Cc1cc(C)cc(NC(=O)C2CCCN(S(=O)(=O)c3cccc4nsnc34)C2)c1` (stereo not given), the survival was 105%.

In the case of `CCCC(C(=O)NC1CCCC1)N(Cc1ccccc1)C(=O)Cn1nnc(-c2ccc(C)o2)n1` (stereo not given), the survival was 66%.

In the case of `CCCn1c(CNC(=O)c2ccc(F)cc2)nc2ccccc21`, the survival was 76%.

With `CCN1CCc2nc3sc(C(=O)Nc4cccc(Cl)c4C)c(N)c3cc2C1`, the survival was 125%.

As for `COc1ccccc1C(=O)N1CCN(Cc2cc(=O)oc3cc(C)ccc23)CC1`, the survival is 38% (active).

As to `Cc1ccc2c(c1)N(CCC(=O)NCc1ccccc1Cl)C(=O)CO2`, the survival was 40% (active).

As for `O=C(Nc1nc(-c2ccc(Br)cc2)ns1)c1ccc(F)cc1`, the survival is 52%.

Consider `O=C(CN1CCN(c2ccccn2)CC1)N(c1ccccc1)c1ccc2ccccc2c1`, for which the survival was 59%.

With `Cc1cc(C(=O)NCc2ccc(C(=O)O)o2)c(C)o1`, the survival was 58% (active).

In the case of `Cc1nc2c(C(=O)NCCc3ccc(Cl)cc3)cnn2c(C)c1Cc1ccc(F)cc1`, the survival is 69%.

As to `CNC(=O)c1ccc2nc(CCc3ccccc3)oc2c1`, the survival is 80%.

For the molecule `COc1cc(NC(=O)c2nc3ccccc3nc2N2CCCCC2)cc(OC)c1OC`, the survival is 87%.

`Cc1cc(S(=O)(=O)N(C)Cc2ccccc2)ccc1-n1cnnn1`: the survival was 81%.

As for `Cc1ccccc1NS(=O)(=O)c1ccc2[nH]c3c(c2c1)CCCCC3`, the survival was 89%.

Take `Cc1ccccc1Cc1c(C)nc2nc(SCC(=O)N(C)c3ccccc3)nn2c1C`: the survival is 78%.

Regarding `CCC(=O)N1CCc2cc(CNC(=O)c3cccc(N(C)C)c3)ccc21`, the survival was 84%.

On to `CCc1ccc(CN(C(=O)Nc2cccc(Cl)c2)c2ccccn2)cc1`, for which the survival is 94%.

Take `O=C(Nc1cc(-c2nc3cc(Cl)ccc3o2)ccc1Cl)c1cccc2ccccc12`: the survival was 44% (active).

On to `Cc1cccc(NC(=O)c2c(N)sc3c2CCC(C)C3)c1` (stereo not given), for which the survival was 59%.

`COc1ccc(N(C(=O)Cn2nnc3ccccc32)C(C(=O)NCC2CCCO2)c2sccc2C)cc1` (stereo not given): the survival was 94%.

For `COc1cc(OC)c(OC)cc1CNCCSc1nnnn1-c1ccccc1`, the survival was 61%.

On to `O=C(Nc1ccc(OC(F)(F)F)cc1)c1cc2c(=O)n3ccccc3nc2s1`, for which the survival was 87%.

On to `CC(C)OC(=O)c1c(NC(=O)C2c3ccccc3Oc3ccccc32)sc2c1CCCC2`, for which the survival was 93%.

Regarding `CCN(c1ccccc1)S(=O)(=O)c1ccc2[nH]cc(C(=O)NC3CCCCC3)c(=O)c2c1`, the survival is 82%.

For `CCc1cccc(NC(=O)c2cnc(SC)nc2-c2ccccc2)c1`, the survival was 84%.

On to `Cc1ccc(CSc2nc3ccc(NC(=O)COc4ccccc4)cc3s2)cc1`, for which the survival was 87%.

As to `CCc1nnc2n1N(C(C)=O)C(c1ccc(C(C)(C)C)cc1)=C(C(C)=O)S2`, the survival is 96%.

Regarding `Cn1c(=O)n(CCCc2ccccc2)c(=O)c2c1nc1n2CCN1c1ccccc1`, the survival is 75%.

On to `COc1ccccc1-n1c(SCC(=O)Nc2ccc(C)cc2)nc(O)cc1=O`, for which the survival is 61%.

For `CCCOC(=O)CSc1ncnc2sc3c(c12)CCC(C)C3` (stereo not given), the survival was 7% (active).

On to `CC1CCCCC1NC(=O)CN1CCC(NC(=O)c2cccc(F)c2)CC1` (stereo not given), for which the survival was 85%.

For `COc1ccc(CNC(=O)CC(c2ccc(OC)c(OC)c2)N2Cc3ccccc3C2=O)cc1` (stereo not given), the survival is 87%.

As for `O=C(NCCc1ccc(Cl)cc1)c1cnc2sc(N3CCOCC3)nn2c1=O`, the survival is 77%.

In the case of `CCN(C(=O)CSc1nnc(Cn2nnc3ccccc32)o1)c1nc(-c2ccccc2)cs1`, the survival is 80%.

For `CN(C)c1ccc(Nc2ncnc3sc4c(c23)CCCC4)cc1`, the survival was 106%.

With `Cc1nn(C)c2c1c(C(F)(F)F)cc(=O)n2C(C)C(=O)NCCc1ccc(Cl)cc1` (stereo not given), the survival was 81%.

Take `Cc1cccc(Cn2c(SCc3ccc(C(=O)NC4CCCCC4)cc3)nc3ccncc32)c1`: the survival was 75%.

For the molecule `Cc1ccc(NC(=O)c2cc(-c3ccc(Br)s3)nc3ccccc23)cc1F`, the survival is 59%.

For the molecule `CC1CCN(c2nc3ccc(C(=O)NCc4ccc(Cl)cc4)cc3s2)CC1`, the survival was 128%.

In the case of `CNC(=S)N1CCN(C(=O)/C(=C/c2ccc(F)cc2)NC(C)=O)CC1`, the survival is 95%.

Regarding `COc1ccccc1CNC(=O)CSc1ncc2c(n1)-c1cc(Cl)ccc1N(Cc1ccccc1)S2(=O)=O`, the survival is 80%.

As to `CCOCCCNC(=O)C(c1ccc(OC)cc1)N(Cc1ccc2c(c1)OCO2)C(=O)c1ccc(NC(C)=O)cc1` (stereo not given), the survival was 50%.

For `CCOC(=O)c1ccc(Nc2c(-c3ccc(N(C)C)cc3)nc3nc[nH]n23)cc1`, the survival was 102%.

As for `COc1cc(NC(=O)C2CCN(c3cnc4ccccc4n3)CC2)cc(OC)c1OC`, the survival was -5% (active).

`COc1cc(NC(=O)Cn2c(=O)n(Cc3ccccc3)c(=O)c3oc4ccccc4c32)cc(OC)c1`: the survival is 85%.

For the molecule `COc1ccccc1CC(=O)Nc1ccc2nc(Nc3cccc(Cl)c3)cc(C)c2c1`, the survival was 144%.

Take `CCc1ccc(-c2[nH]c3c(c2-c2sc(C)c(C(=O)OC)c2O)c(=O)n(C)c(=O)n3C)cc1`: the survival is 51%.

Regarding `COc1c(C)cc(Br)cc1C(=O)Nc1ccc(-c2nc3ncccc3o2)cc1`, the survival was 50%.

`COc1ccc(-c2nc(SCC(=O)NCC3CCCO3)c(-c3ccc(C)cc3)[nH]2)cc1OC` (stereo not given): the survival was 66%.

Consider `CC(=O)Nc1ccc(S(=O)(=O)N2CCC(c3ccncc3)CC2)cc1`, for which the survival is -5% (active).

For the molecule `Cc1cccc(OCc2nnc(SCC(N)=O)o2)c1`, the survival is 91%.

With `N#C/C(=C\c1ccc(-c2ccc(C(=O)O)cc2)o1)C(=O)Nc1ccccc1C(=O)O`, the survival is 60%.

Consider `O=C(CC1N=C2c3ccccc3N=C(SCC(=O)Nc3ccccc3F)N2C1=O)NCc1ccc2c(c1)OCO2` (stereo not given), for which the survival is 73%.

Turning to `Cc1cc(C)n(-c2nc3ccccc3nc2N2CCN(c3cccc(C(F)(F)F)c3)CC2)n1`, the survival was 91%.

`COc1ccc(/C=C/C(=O)Nc2ccc3nc(N4CCCCC4)cc(C)c3c2)cc1OC`: the survival was 43% (active).

As to `O=C(O)C(=Cc1ccc(-c2cccc(C(F)(F)F)c2)o1)C(=O)O`, the survival was 65%.

Take `O=C(NCCCN1CCCCC1)c1[nH]c2ccccc2c1Sc1ccc(Cl)cc1`: the survival is 7% (active).

Consider `Cc1cc(C)cc(Oc2nc3ccccn3c(=O)c2/C=C(\C#N)c2nc3ccccc3s2)c1`, for which the survival is 60%.

As for `CCc1ccccc1NC(=O)C(=O)c1cc(C)n(-c2ccccc2F)c1C`, the survival is 87%.

Turning to `COc1ccc(NC(=O)CC2NCCNC2=O)c(OC)c1` (stereo not given), the survival is 77%.

Take `COc1cccc(C(=O)Nc2ccc(C(=O)OCc3cc(=O)n4cc(C)sc4n3)cc2)c1`: the survival was 66%.

`CCCn1c(=O)c2sccc2n2c(CCCC(=O)NC3CCC(C)CC3)nnc12` (stereo not given): the survival was 100%.

In the case of `COc1ccc(C2C=C(c3ccccc3)Nc3nc(NS(=O)(=O)c4ccc(C)cc4)nn32)cc1` (stereo not given), the survival is 55%.

Turning to `Cc1cc(Cl)ccc1NC(=O)C1CCN(c2nnc(-n3c(C)ccc3C)s2)CC1`, the survival was 88%.

Turning to `CC1CCc2c(sc3nnn(CC(=O)Nc4ccccc4Cl)c(=O)c23)C1` (stereo not given), the survival is 71%.

Turning to `Cc1ccccc1-c1nnc(CN2CCN(c3cccc(C)c3C)CC2)o1`, the survival was 61%.

With `O=C(c1ccccc1)c1ccc2nc(Nc3cc(Cl)ccc3O)c3nncn3c2c1`, the survival was 118%.

Take `COc1ccc(CNC(=O)c2nc(SCc3ccccc3F)ncc2Cl)cc1`: the survival was 81%.

`CCOC(=O)c1cnc2ccccc2c1NCCCO`: the survival is 104%.

Consider `COCCCNC(=O)Cn1c(=O)nc(-c2ccccc2)c2ccccc21`, for which the survival was 78%.

On to `CCc1nc(-c2cc(S(=O)(=O)N3CCN(c4ccccc4OC)CC3)ccc2OC)no1`, for which the survival was 42% (active).

For `COc1cccc(C2C(C(=O)Nc3cccnc3)=C(C)Nc3nc(SCc4ccccc4)nn32)c1` (stereo not given), the survival was 81%.

Consider `CCN(C(=O)CSc1nc2ccccc2nc1Cc1ccc(F)cc1)c1cccc(C)c1`, for which the survival was 86%.

`Cc1ccc(C(=O)c2oc3ccccc3c2NC(=O)c2cc(=O)c3ccccc3o2)cc1`: the survival was 57%.

Regarding `CCOc1ccccc1NC(=O)CSc1nc2c(c(=O)[nH]1)CCC2`, the survival was 101%.

With `N#CC(C#N)=Cc1cn(CCCOc2ccccc2Cl)c2ccccc12`, the survival was 76%.

In the case of `COc1ccc(OC)c(NC(=O)c2cnc(Nc3ccc(C)c(Cl)c3)c3ccccc23)c1`, the survival was 44% (active).

For the molecule `CCn1cc(C(=O)Nc2cccc(Cl)c2)c2cc(OC)c(OC)cc2c1=O`, the survival is 46% (active).

`CCOC(=O)c1ccc(CN(Cc2ccc(C)cc2)S(=O)(=O)c2ccc(NC(C)=O)cc2)cc1`: the survival was 73%.

`CCN(CC)C(=O)c1sc2c(c1C)c(=O)n(CCc1ccccc1)c(=O)n2Cc1cccc(Cl)c1`: the survival was 102%.
